The record followed here is PubChem BioAssay (EPA / NIEHS).

Experiment [1] in a line: ATG_E_Box_CIS: Attagene CIS-FACTORIAL HepG2 Assay for human Enhancer Box (E-box) (AID 2282936). Particulars: HepG2 E-box cis-reporter transcription, actives raise or lower the signal. A digest of the protocol:
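E-box-driven reporter transcripts measured in transiently transfected HepG2 after 24 h exposure: RNA reverse-transcribed, PCR-amplified, fluorescently labelled, digested and resolved by capillary electrophoresis. Gain or loss relative to DMSO.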

Experiment [2] in a line: ATG_M_61_CIS: Attagene CIS-FACTORIAL HepG2 Assay for M61 Transcription Factor (Internal Marker) (AID 2282937). The conditions noted are these: HepG2 Attagene CIS-FACTORIAL M61 internal marker reporter; actives raise or lower the signal. A digest of the protocol: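 Human liver HepG2, transient MRTU transfection (cis promoter elements), 24 h compound. Total RNA → oligo(dT) RT → PCR → FAM label → HpaI → CE. Internal background marker; bidirectional fitting, DMSO = baseline.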

Experiment [3] in a line: ATG_EGR_CIS: Attagene CIS-FACTORIAL HepG2 Assay for human Early Growth Response 1 (EGR1) (AID 2282938). The conditions noted are these: HepG2 Attagene CIS-FACTORIAL EGR reporter mRNA; actives raise or lower the signal. A digest of the protocol:
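Transient transfection of human HepG2 with multiple cis-regulated reporter units, chemical exposure 24 h, total RNA isolated. Reverse transcription, PCR, fluorescent labelling and capillary electrophoresis quantify reporter transcripts; activity fitted bidirectionally against DMSO.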

Experiment [4] is described as follows: ATG_M_19_CIS: Attagene CIS-FACTORIAL HepG2 Assay for M19 Transcription Factor (Internal Marker) (AID 2282939). The conditions noted are these: HepG2 Attagene CIS-FACTORIAL M19 internal marker reporter; actives raise or lower the signal. Put shortly: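 HepG2 cells transiently transfected with cis-regulated multiplexed reporter units, dosed 24 h. Reporter mRNA quantified by RT-PCR and capillary electrophoresis; internal background marker fitted bidirectionally versus DMSO.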

Experiment [5] is described as follows: ATG_ERE_CIS: Attagene CIS-FACTORIAL HepG2 Assay for Estrogen Response Element (ERE) (AID 2282940). Particulars: HepG2 ERE cis-reporter, Attagene RNA transcript; actives raise or lower the signal. Put shortly:
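HepG2 cells transiently transfected with multiplexed cis-element reporter units, measuring endogenous transcription factor activity; ERE reporter mRNA quantified after 24 h exposure by RT-PCR, fluorescent labelling, HpaI digestion and capillary electrophoresis. Bidirectional change versus DMSO.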

The nature of experiment [6]: ATG_Ets_CIS: Attagene CIS-FACTORIAL HepG2 Assay for human Erythroblast Transformation Specific (ETS) (AID 2282941). The conditions noted are these: HepG2 ETS cis-reporter transcription, actives raise or lower the signal. Put shortly: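 Multiplexed reporter transcript profiling: HepG2, 24 h treatment, total RNA to cDNA, PCR, 6-FAM labelling, HpaI cut, capillary electrophoresis. Gain- or loss-of-signal fitted against DMSO.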

For experiment [7], the target named is Hepatocyte nuclear factor 3-beta (Homo sapiens) (UniProt Q9Y261). Put plainly: ATG_FoxA2_CIS: Attagene CIS-FACTORIAL HepG2 Assay for human Forkhead box A2 (FOXA2) (AID 2282942). Particulars: HepG2 cis-reporter transcription factor activity, 24 h; actives raise or lower the signal. Put shortly:
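Transient MRTU transfection of HepG2 liver cells; 24 h treatment; total RNA → oligo(dT) RT → PCR → FAM primer extension → HpaI cut → CE. Bidirectional fit vs DMSO.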

The nature of experiment [8]: ATG_FoxO_CIS: Attagene CIS-FACTORIAL HepG2 Assay for human Forkhead box O (FoxO) (AID 2282943). The conditions noted are these: HepG2 Attagene cis-reporter, FoxO element, mRNA; actives raise or lower the signal. A digest of the protocol: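 Human hepatoma HepG2 cells carry transiently introduced reporter transcription units controlled by cis promoter elements. Chemical treatment lasted 24 h, and mRNA signal was compared with DMSO.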

Experiment [9] is described as follows: ATG_GATA_CIS: Attagene CIS-FACTORIAL HepG2 Assay for human GATA Binding Protein (AID 2282944). The conditions noted are these: HepG2 GATA cis-element reporter, Attagene multiplex mRNA; actives raise or lower the signal. Put shortly: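 HepG2 cells transiently transfected with multiplexed cis-element reporter units measure endogenous GATA activity; after 24 h compound exposure, reporter mRNA quantified by RT-PCR and capillary electrophoresis. Changes fitted in both directions vs DMSO.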

Experiment [10] addresses Bile acid receptor (Homo sapiens) (UniProt Q96RI1). Description: ATG_IR1_CIS: Attagene CIS-FACTORIAL HepG2 Assay for human Nuclear Receptor Subfamily 1 Group H Member 4 (NR1H4), IR1 submotif (AID 2282946). The conditions noted are these: IR1 reporter transcription, actives raise or lower the signal. Put shortly:
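HepG2 cells transiently transfected with multiplexed cis-element reporter units read endogenous transcription factor activity. After 24 h compound exposure, reporter mRNA was quantified by RT-PCR, fluorescent labelling, HpaI digestion and capillary electrophoresis; bidirectional fitting versus DMSO baseline.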

Experiment [11] is described as follows: ATG_GRE_CIS: Attagene CIS-FACTORIAL HepG2 Assay for human Glucocorticoid Response Elements (GRE) (AID 2282947). The conditions noted are these: HepG2 GRE cis-reporter, Attagene multiplex mRNA; actives raise or lower the signal. Put shortly: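 Reporter transcripts read by RT-PCR with capillary electrophoresis fluorescence after a 24 h chemical exposure of HepG2 cells transiently transfected with multiple cis-element reporter units. Gain or loss fitted against DMSO.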

Experiment [12] in a line: ATG_ISRE_CIS: Attagene CIS-FACTORIAL HepG2 Assay for human Interferon Regulatory Factor 1 (IRF1) binding to an Interferon-Stimulated Response Element (ISRE) (AID 2282948). Particulars: HepG2 ISRE cis-reporter (Attagene), mRNA transcription readout; actives raise or lower the signal. A digest of the protocol: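 Signal reflects induction or loss of ISRE-linked reporter mRNA in transiently transfected HepG2 cells after a 24 h treatment, detected by fluorescent RT-PCR fragments on capillary electrophoresis and normalised to DMSO.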

Experiment [13] can be described thus: ATG_M_32_CIS: Attagene CIS-FACTORIAL HepG2 Assay for M32 Transcription Factor (Internal Marker) (AID 2282949).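 Further: background control marker of the multiplexed CIS panel rather than a real target.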 The conditions noted are these: HepG2 Attagene cis-factorial M32 reporter, mRNA; actives raise or lower the signal. Put shortly: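 HepG2 human liver cells transiently transfected with cis-promoter-driven multiple reporter transcription units, dosed 24 h. Reporter mRNA quantified by RT-PCR, FAM-labelled primer extension, HpaI digest and capillary electrophoresis; bidirectional fit versus DMSO baseline.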

A short description of experiment [14]: ATG_M_06_CIS: Attagene CIS-FACTORIAL HepG2 Assay for M06 Transcription Factor (Internal Marker) (AID 2282950). Particulars: HepG2 Attagene CIS-FACTORIAL M06 internal marker reporter; actives raise or lower the signal. A digest of the protocol: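 Internal background marker within multiplexed cis-reporter HepG2 system. Cells transiently transfected, dosed 24 h; reporter mRNA measured by RT-PCR, HpaI digestion and capillary electrophoresis. Bidirectional fit relative to DMSO.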

Experiment [15] has as its target Heat shock factor protein 1 (Homo sapiens) (UniProt Q00613). Description: ATG_HSE_CIS: Attagene CIS-FACTORIAL HepG2 Assay for human Heat Shock Transcription Factor 1 (HSE) (AID 2282953). The conditions noted are these: HepG2 HSE cis-reporter, Attagene RNA transcription; actives raise or lower the signal. Put shortly: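 HepG2 cells transfected with cis-promoter reporter units sensing endogenous transcription factor activity; reporter mRNA quantified 24 h post-dose by RT-PCR and capillary electrophoresis of 6-FAM-labelled products. Bidirectional fitting against DMSO.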

A short description of experiment [16]: ATG_MRE_CIS: Attagene CIS-FACTORIAL HepG2 Assay for human Metal Responsive Element (MRE) (AID 2282954). The conditions noted are these: HepG2 MRE cis-reporter transcription, Attagene multiplex; actives raise or lower the signal. A digest of the protocol: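 Endogenous MRE-dependent transcription read as reporter mRNA in transiently transfected human HepG2 cells at 24 h. RNA reverse-transcribed, PCR-amplified, labelled and resolved by capillary electrophoresis; gain or loss relative to DMSO.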

Experiment [17] can be described thus: ATG_PBREM_CIS: Attagene CIS-FACTORIAL HepG2 Assay for human Phenobarbital-responsive Enhancer Module (PBREM) (AID 2282955). Particulars: HepG2 PBREM cis-reporter, Attagene multiplexed transcription; actives raise or lower the signal. Put shortly: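 Endogenous transcription factors in human liver HepG2 cells drive a PBREM cis-element reporter, whose transcript level after 24 h treatment is quantified by RT-PCR with capillary electrophoresis; activity fitted in both directions against DMSO.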

The nature of experiment [18]: ATG_GLI_CIS: Attagene CIS-FACTORIAL HepG2 Assay for human Zinc Finger Protein GLI1 (AID 2282945). Particulars: HepG2, Attagene cis-factorial reporter mRNA, GLI element; actives raise or lower the signal. A digest of the protocol: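 Bidirectional curve fits relative to DMSO, using reporter mRNA levels from RT-PCR plus capillary electrophoresis. Cells were HepG2 transiently carrying cis-regulated reporter constructs, harvested 24 h after dosing.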

For experiment [19], the target named is Hypoxia-inducible factor 1-alpha (Homo sapiens) (UniProt Q16665). Description: ATG_HIF1a_CIS: Attagene CIS-FACTORIAL HepG2 Assay for human Hypoxia Inducible Factor 1 (HIF1A) (AID 2282951). Particulars: HepG2 Attagene cis-factorial HIF1a reporter transcription; actives raise or lower the signal. A digest of the protocol: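 Transient MRTU transfection of human HepG2 liver cells, 24 h compound treatment, then total RNA isolation, oligo(dT) reverse transcription, PCR amplification, fluorescent labelling and capillary electrophoresis of reporter fragments. Gain or loss relative to DMSO.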

Experiment [20] addresses Hepatocyte nuclear factor 6 (Homo sapiens) (UniProt Q9UBC0). Description: ATG_HNF6_CIS: Attagene CIS-FACTORIAL HepG2 Assay for human Hepatocyte Nuclear Factor 6 (HNF6) (AID 2282952). Particulars: HepG2 Attagene cis-factorial HNF6 reporter transcription; actives raise or lower the signal. A digest of the protocol: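 Endogenous factor activity read in transiently transfected HepG2 via promoter-regulated reporter transcripts. RNA harvested 24 h post-dosing, reverse-transcribed, PCR-amplified, FAM-labelled, HpaI-digested and resolved by capillary electrophoresis; fitted in both directions against DMSO.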

The structures appear in SMILES notation. Calls of active or inactive are those of the source. How the source made its calls: active means hit-call score of the fitted dose curve at least 0.9, where 1 is the maximum; inactive means score below 0.9.

Sequence of Hepatocyte nuclear factor 3-beta (Homo sapiens) (Q9Y261 whole entry, looked up): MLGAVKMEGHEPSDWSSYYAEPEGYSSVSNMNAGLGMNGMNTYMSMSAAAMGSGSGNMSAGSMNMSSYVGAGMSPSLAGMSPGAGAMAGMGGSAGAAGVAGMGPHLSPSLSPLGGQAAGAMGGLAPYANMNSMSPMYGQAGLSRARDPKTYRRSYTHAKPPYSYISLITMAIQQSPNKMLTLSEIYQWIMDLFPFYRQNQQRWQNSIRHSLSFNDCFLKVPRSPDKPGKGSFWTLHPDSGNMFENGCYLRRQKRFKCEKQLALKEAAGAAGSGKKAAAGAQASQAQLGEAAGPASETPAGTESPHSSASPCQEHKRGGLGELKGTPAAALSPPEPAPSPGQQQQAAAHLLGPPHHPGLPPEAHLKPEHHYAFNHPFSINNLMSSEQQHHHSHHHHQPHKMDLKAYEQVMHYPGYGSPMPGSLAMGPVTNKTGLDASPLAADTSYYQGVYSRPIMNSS
Sequence of Heat shock factor protein 1 (Homo sapiens) (Q00613 whole entry, looked up): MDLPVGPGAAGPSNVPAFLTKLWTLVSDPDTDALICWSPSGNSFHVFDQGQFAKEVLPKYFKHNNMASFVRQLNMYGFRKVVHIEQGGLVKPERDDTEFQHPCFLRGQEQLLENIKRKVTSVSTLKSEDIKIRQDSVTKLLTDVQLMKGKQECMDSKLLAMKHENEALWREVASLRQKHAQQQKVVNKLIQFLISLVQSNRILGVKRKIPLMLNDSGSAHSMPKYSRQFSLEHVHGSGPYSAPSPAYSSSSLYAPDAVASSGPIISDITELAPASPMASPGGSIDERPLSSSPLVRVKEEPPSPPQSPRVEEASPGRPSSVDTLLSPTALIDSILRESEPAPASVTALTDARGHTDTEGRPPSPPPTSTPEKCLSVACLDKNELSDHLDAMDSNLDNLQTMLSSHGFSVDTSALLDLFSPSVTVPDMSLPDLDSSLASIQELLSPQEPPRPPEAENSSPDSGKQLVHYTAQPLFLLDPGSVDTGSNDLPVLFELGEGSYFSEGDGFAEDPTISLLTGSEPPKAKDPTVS
Sequence of Hepatocyte nuclear factor 6 (Homo sapiens) (Q9UBC0 whole entry, looked up): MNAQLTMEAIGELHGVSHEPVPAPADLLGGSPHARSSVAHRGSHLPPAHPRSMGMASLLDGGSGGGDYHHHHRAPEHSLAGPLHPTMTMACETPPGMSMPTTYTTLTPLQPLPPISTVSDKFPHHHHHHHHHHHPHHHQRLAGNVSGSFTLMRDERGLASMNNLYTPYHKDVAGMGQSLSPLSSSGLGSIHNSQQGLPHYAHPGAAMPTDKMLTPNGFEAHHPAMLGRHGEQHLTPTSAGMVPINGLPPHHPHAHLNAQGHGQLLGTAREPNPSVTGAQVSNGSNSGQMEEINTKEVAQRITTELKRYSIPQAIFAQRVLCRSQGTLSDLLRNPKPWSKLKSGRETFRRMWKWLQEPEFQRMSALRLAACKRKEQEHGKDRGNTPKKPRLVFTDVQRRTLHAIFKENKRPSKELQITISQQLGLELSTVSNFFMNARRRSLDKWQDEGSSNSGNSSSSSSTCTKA
Sequence of Hypoxia-inducible factor 1-alpha (Homo sapiens) (Q16665 whole entry, looked up, the tested form may be a part): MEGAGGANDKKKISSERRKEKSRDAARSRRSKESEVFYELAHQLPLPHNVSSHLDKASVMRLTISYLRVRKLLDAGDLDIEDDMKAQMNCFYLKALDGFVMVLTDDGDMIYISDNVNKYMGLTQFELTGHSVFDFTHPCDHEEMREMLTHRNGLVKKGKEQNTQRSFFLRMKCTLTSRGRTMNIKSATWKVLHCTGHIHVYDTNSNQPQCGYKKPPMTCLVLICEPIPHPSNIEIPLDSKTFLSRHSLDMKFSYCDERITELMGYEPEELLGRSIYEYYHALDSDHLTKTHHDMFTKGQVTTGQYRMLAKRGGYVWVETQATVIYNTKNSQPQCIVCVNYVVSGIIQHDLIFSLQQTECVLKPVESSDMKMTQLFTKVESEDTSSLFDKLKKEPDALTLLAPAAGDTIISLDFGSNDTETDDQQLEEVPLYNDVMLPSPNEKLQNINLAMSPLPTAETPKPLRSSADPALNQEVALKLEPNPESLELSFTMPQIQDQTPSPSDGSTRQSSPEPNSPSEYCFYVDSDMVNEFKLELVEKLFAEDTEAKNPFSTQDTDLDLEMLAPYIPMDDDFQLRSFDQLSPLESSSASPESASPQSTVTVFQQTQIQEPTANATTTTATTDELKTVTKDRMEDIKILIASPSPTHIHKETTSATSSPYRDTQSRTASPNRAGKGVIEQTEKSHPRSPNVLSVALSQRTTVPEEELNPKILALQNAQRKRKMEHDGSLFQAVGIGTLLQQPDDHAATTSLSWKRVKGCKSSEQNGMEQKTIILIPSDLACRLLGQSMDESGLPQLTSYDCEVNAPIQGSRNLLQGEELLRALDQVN
Sequence of Bile acid receptor (Homo sapiens) (Q96RI1 whole entry, looked up): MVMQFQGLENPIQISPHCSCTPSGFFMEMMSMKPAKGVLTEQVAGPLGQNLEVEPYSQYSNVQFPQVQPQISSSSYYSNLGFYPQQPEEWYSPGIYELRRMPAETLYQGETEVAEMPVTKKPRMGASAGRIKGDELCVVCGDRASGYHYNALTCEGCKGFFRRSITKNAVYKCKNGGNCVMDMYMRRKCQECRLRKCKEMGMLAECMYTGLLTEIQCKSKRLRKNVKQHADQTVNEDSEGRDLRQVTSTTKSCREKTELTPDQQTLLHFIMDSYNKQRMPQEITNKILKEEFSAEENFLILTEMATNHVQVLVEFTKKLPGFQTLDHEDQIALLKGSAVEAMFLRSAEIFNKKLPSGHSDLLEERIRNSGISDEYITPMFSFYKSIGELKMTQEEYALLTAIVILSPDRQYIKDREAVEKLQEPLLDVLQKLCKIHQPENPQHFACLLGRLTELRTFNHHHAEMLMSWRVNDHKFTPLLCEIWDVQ

Turning to `COC(=O)C1=C(C)NC(C)=C(C(=O)OCCN(C)Cc2ccccc2)C1c1cccc([N+](=O)[O-])c1` (stereo not given), the AC50 (in general, the concentration giving half of the maximal activity seen) is 19.4 µM (active) in experiment [1]; 26.2 µM (active) in experiment [12]; 54.6 µM (active) in experiment [15]; 19.8 µM (active) in experiment [16]; 0.238 µM (active) in experiment [17]. The molecule was classed as inactive in experiment [2], in experiment [3], in [4], in experiment [5], in [6] and in [7]. In addition, the outcome in [8], in experiment [9], in [10], in [11], in [13] and in experiment [14] was inactive.
For the molecule `CCCCCCCCC`, the result in experiment [1], in [2], in experiment [3], in experiment [4], in [6] and in experiment [7] was inactive. Also, the molecule was classed as inactive in [8], in [9], in [18], in experiment [11], in experiment [12] and in experiment [13]. Moreover, the molecule was classed as inactive in experiment [14], in [19], in experiment [20], in experiment [15], in experiment [16] and in experiment [17]. In experiment [5], the concentration at half-maximal activity (AC50) was 63.2 µM (active).
In the case of `COc1ccc(Nc2ccccc2)c(C)c1`, the result in experiment [1], in [2], in [3], in [4], in experiment [6] and in experiment [7] was inactive. The molecule was classed as inactive in experiment [8], in [9], in experiment [18], in experiment [12], in experiment [13] and in experiment [14]. Besides, the call in experiment [19], in experiment [20] and in [15] was inactive. Further, the AC50 is 19.6 µM (active) in experiment [5] and 128 µM (active) in experiment [16].
Consider `CCOC(=S)SSC(=S)OCC`, for which the outcome in experiment [1], in experiment [2], in experiment [3], in experiment [4], in experiment [5] and in [6] was inactive. In addition, the outcome in experiment [7], in [8], in [9], in [12], in experiment [13] and in experiment [14] was inactive. In addition, the call in experiment [19], in experiment [20], in experiment [16] and in [17] was inactive. Besides, the AC50 in [15] is 157 µM (active).
